Active and inactive are the calls of the source.
System: Wnt5a (protein binding on small-molecule microarray)
Assay: Wnt5a binders on small-molecule microarray, primary screen, biophysical, 635/667 nm fluorescence (AID 1142);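 note: fluorescence read at 667 nm with signal to noise per printed feature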
Conditions: 635 nm fluorescence, higher = more signal

SMILES | composite z-score
CCN1C(=O)[C@H]2[C@H]3[C@H](O)[C@H](O)CC(=NOCC=C(C)CCC=C(C)C)[C@H]3CC[C@H]2C1=O | 0.249
O=C1[C@H]2[C@H]3[C@H](O)[C@H](O)CC(=NOCc4ccccc4)[C@@H]3CC[C@H]2C(=O)N1C1CCCCC1 | 0.0062
CC(C)=CCCC(C)=CCON=C1[C@H]2CCn3c(=O)n(Cc4cc5c(cc4Cl)OCO5)c(=O)n3[C@H]2[C@H](O)[C@@H]2O[C@H]12 | 0.0888
CCCNC(=O)OC[C@H]1O[C@H](CCON=C[C@@H](OC)[C@H](C)C=CCC(=O)OC)C=C[C@@H]1Oc1ccc(OC)cc1 | -0.0615
COC(=O)[C@H](C)NC(=O)[C@@H](C)CO | 0.174
C=CCOC(=O)[C@H]1[C@@H]2C(=O)O[C@@H](c3ccccc3)[C@@H](c3ccccc3)N2[C@@H](c2ccc(OCCOC(=O)[C@H]3C[C@H]4C(=O)N5CCC[C@H]5C(=O)N4[C@H]3c3cccc(OCCO)c3)cc2)[C@]12C(=O)Nc1ccc(I)cc12 | 1.83
CCCCC(=C=CC[C@H](O)c1ccccc1OCCO)C[C@H](O)COCc1ccccc1 | -0.0702
COc1ccc(-c2ccc3c(n2)CCCN3CC(O)CN2CCCc3nc(C)c(C)cc32)cc1 (stereo not given) | 0.268
C[C@H]1Cc2c(-c3ccccc3)nc3c(c2CO1)CN(CCOc1ccccc1)CC3 | 0.379

System: not listed separately
Assay: cell viability in Huh7 cells, primary screen, cytotoxicity control for HCV replication inhibitor project, CellTiter-Glo luminescence, basal, 48 h (AID 1143);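 note: Huh7 hepatoma cells carrying a hepatitis C replication reporter with no stimulus; test concentration not given here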
Conditions: Huh7 HCV replicon, higher = more signal, called active from +8 up or from −8 down

SMILES | z-score
C=CC[C@@H]1C=C[C@H](ON=C2c3cc(OC)ccc3O[C@H](c3cccc(OC)c3)[C@H]2O)[C@@H](CO)O1 | -0.375 (inactive)
COCCOC(=O)N1C(=O)[C@@]2(c3cc(C#CCNC(N)=O)ccc31)[C@H](c1ccc(O)cc1)N1[C@H](c3ccccc3)[C@H](c3ccccc3)OC(=O)[C@H]1[C@@H]2C(=O)N1CCCCCCC1 | -0.446 (inactive)
CC(C)(C)N1C(=O)[C@H]2[C@H]3[C@H](O)[C@H](O)CC(=NOCc4ccccc4)[C@@H]3CC[C@H]2C1=O | -0.939 (inactive)
O=C1C[C@]2(c3ccc([N+](=O)[O-])cc3)C(=O)N(CCN3CCOCC3)c3cc(CO)ccc3[C@H]2N1CC12CC3CC(CC(C3)C1)C2 | -1.04 (inactive)
CC[C@@H](c1ccccc1)n1c(=O)n2n(c1=O)[C@H]1[C@H](O)[C@@H]3O[C@@H]3C(=NOCC(C)C)[C@H]1CC2 | 0.529 (inactive)
O=C1[C@H]2[C@H]3[C@H](O)[C@H](O)CC(=NO[C@@H]4O[C@H](CO)[C@@H](O)[C@H](O)[C@H]4O)[C@@H]3CC[C@H]2C(=O)N1Cc1ccc2c(c1)OCO2 | 0.548 (inactive)
CC(C)=C1C(=O)C(c2ccccc2)=C2CN3C(=O)N(CCc4ccccc4)C(=O)[C@]3(Cc3ccc(F)cc3)[C@H]21 | -0.934 (inactive)
CO[C@@H]1COC(=O)CCC[C@@H](C)[C@H](OC)COC(=O)[C@H](Cc2ccccc2)NC(=O)CC=C[C@H]1C | -1.08 (inactive)
Cc1ccc(F)cc1S(=O)(=O)N[C@@H]1CCN(Cc2ccc(CC(C)C)cc2)C1 | -4.94 (inactive)
CC(C)[Si]1(C(C)C)O[C@@H](c2ccccc2)c2cc(C3CC3)nc(-c3ccccc3)c21 | 0.414 (inactive)
COC(=O)[C@@]1(Cc2ccc(F)cc2)[C@H]2c3cc(C(=O)N(C)C)n(Cc4ccc(OC)c(OC)c4)c3C[C@H]2CN1C(=O)c1ccccc1 | -3.26 (inactive)
CCOC(=O)CCN1C(=O)[C@H]2[C@H]3[C@H](O)C=CC(=O)[C@@H]3CC[C@H]2C1=O | 0.507 (inactive)
C[C@H](c1ccccc1)N1C(=O)[C@H]2[C@@H]3C(=CC[C@H]2C1=O)C(=O)[C@H]1O[C@H]1[C@H]3O | -7.43 (inactive)
CS(=O)(=O)CCOC(=O)C1=CC(CCCO)=CC(c2cccs2)N(Cc2cccc(OC(F)(F)F)c2)C=C1C(=O)OCCS(C)(=O)=O (stereo not given) | -3.11 (inactive)
O=C1[C@H]2[C@H]3[C@H](O)[C@H](O)CC(=NO[C@@H]4O[C@H](CO)[C@@H](O)[C@H](O)[C@H]4O)[C@H]3CC[C@H]2C(=O)N1Cc1ccc2c(c1)OCO2 | -0.402 (inactive)
Cc1cc2c(nc1C)CCCN2CC(C)ON=C1[C@H]2CCn3c(=O)n(-c4ccccc4)c(=O)n3[C@H]2[C@H](O)[C@@H]2O[C@H]12 (stereo not given in full) | 0.357 (inactive)
Cc1cc(C)c(-c2cc([C@H](C)ON=C3[C@H]4CCn5c(=O)n(-c6ccccc6)c(=O)n5[C@H]4[C@H](O)[C@@H]4O[C@H]34)on2)c(C)c1 | -1.72 (inactive)
COc1ccc([Si](C)(C)[C@@H]2[C@@H](CCO)O[C@]3(C(=O)N(Cc4ccc(NC(C)=O)cc4)c4ccccc43)[C@H]2C)cc1 | -8.01 (active)

SMILES | z-score
c1ccc(C2NCCc3c2[nH]c2ccccc32)cc1 (stereo not given) | -0.92 (inactive)
CC(=O)C[C@H](O)[C@@H](NC(=O)OC(C)(C)C)C(C)C | -2.64 (inactive)
CO[C@H]1O[C@H](CO)[C@@H](OC(=O)Nc2ccc(C#N)cc2)[C@H](OC(=O)c2cc3ccccc3[nH]2)[C@H]1OC(=O)c1cc2ccccc2[nH]1 | -3.88 (inactive)
CO[C@@H]1COC(=O)[C@@H]2CCCN2C(=O)[C@@H](C)COC(=O)[C@H](COCc2ccccc2)NC(=O)CC=C[C@H]1C | -0.388 (inactive)
COc1ccc(O[C@H]2C=C[C@@H](c3ccccc3)O[C@@H]2COC(=O)CCC(C)=NO[C@H](C)c2cn([C@@H]3COC[C@H]3O)nn2)cc1 | -3.36 (inactive)
CC(CCC(=O)OC[C@H]1O[C@H](C#Cc2ccccc2)C=C[C@@H]1Oc1ccc(C)cc1)=NO[C@@H](C)c1cn([C@H](CO)Cc2ccccc2)nn1 | -2.82 (inactive)
CO[C@H]1COC(=O)[C@H](C)COC(=O)CC=C[C@@H](C)[C@H](OC)COC(=O)CC=C[C@@H]1C | -0.0182 (inactive)
CCc1cccc(NC(=O)O[C@H]2[C@H](OC(=O)Nc3ccc4c(c3)OCO4)[C@@H](OC(=O)Nc3ccc4c(c3)OCO4)[C@@H](OC)O[C@@H]2CO)c1 | -3.35 (inactive)
CCOC(=O)C[C@H]1[C@H](OC(=O)c2cc3ccccc3oc2=O)[C@@H](NC(=O)c2ccc3ccccc3n2)c2cc(OCCCO)ccc2N1C(=O)c1ccccc1 | -2.98 (inactive)
CCN1C(=O)[C@H]2[C@H]3[C@H](O)[C@H](O)CC(=NOCC=C(C)CCC=C(C)C)[C@H]3CC[C@H]2C1=O | -0.327 (inactive)
O=C1[C@H]2[C@H]3[C@H](O)[C@H](O)CC(=NOCc4ccccc4)[C@@H]3CC[C@H]2C(=O)N1C1CCCCC1 | -0.48 (inactive)
CC(C)=CCCC(C)=CCON=C1[C@H]2CCn3c(=O)n(Cc4cc5c(cc4Cl)OCO5)c(=O)n3[C@H]2[C@H](O)[C@@H]2O[C@H]12 | 0.148 (inactive)
CCCNC(=O)OC[C@H]1O[C@H](CCON=C[C@@H](OC)[C@H](C)C=CCC(=O)OC)C=C[C@@H]1Oc1ccc(OC)cc1 | -0.444 (inactive)
COC(=O)[C@H](C)NC(=O)[C@@H](C)CO | -0.76 (inactive)
C=CCOC(=O)[C@H]1[C@@H]2C(=O)O[C@@H](c3ccccc3)[C@@H](c3ccccc3)N2[C@@H](c2ccc(OCCOC(=O)[C@H]3C[C@H]4C(=O)N5CCC[C@H]5C(=O)N4[C@H]3c3cccc(OCCO)c3)cc2)[C@]12C(=O)Nc1ccc(I)cc12 | 0.156 (inactive)
CCCCC(=C=CC[C@H](O)c1ccccc1OCCO)C[C@H](O)COCc1ccccc1 | -1.41 (inactive)
COc1ccc(-c2ccc3c(n2)CCCN3CC(O)CN2CCCc3nc(C)c(C)cc32)cc1 (stereo not given) | -0.154 (inactive)
C[C@H]1Cc2c(-c3ccccc3)nc3c(c2CO1)CN(CCOc1ccccc1)CC3 | -0.239 (inactive)
